In all, about 340,000 compounds went through this assay and about 1,000 (0.29%) were called active. No stated cut-off is given here; in the data, inconclusive means inhibition above about 27% without an active follow-up result; inactive means below that. Only a sample is shown. Potency and affinity values are given separately.

As a reminder, the inhibition is the change of the read-out against control, counted positive when it falls.

The experiment in a line: NS1A inhibition, H1N1 influenza, cell based functional assay (AID 504329). To be noted: percent inhibition, at 12.5 µM, hits give high values.
For the molecule `O=C(COc1ccc(Cl)cc1)NCc1nnc(SCC(=O)Nc2ccc(F)cc2F)o1`, the inhibition is 12.3% (inactive). As for `O=C1N2CCSC2=NC1(Nc1nccs1)C(F)(F)F` (configuration not stated), the inhibition is -5.52% (inactive). As for `COC(=O)c1ccccc1S(=O)(=O)N(CCCN1CCOCC1)Cc1cccs1`, the figure is 18.3% (inactive); as for `COc1cccc(C2C(C#N)=C(N)N(N(C)C)C3=C2C(=O)CCC3)c1` (configuration not stated), -18.6% (inactive). Next, `Cn1c(CNc2ccccc2)nc2ccccc21`: -15.8% (inactive); `Cc1ccc(NCc2nc3ccccc3n2C)cc1`: 3.76% (inactive). As for `Cc1cc([N+](=O)[O-])nn1CC(=O)N/N=C/c1ccccc1O`, the figure is 13.7% (inactive); as for `Cc1cc([N+](=O)[O-])nn1Cc1ccc(C(=O)N/N=C/c2ccc(O)cc2O)cc1`, 2.59% (inactive). For `O=C(Cn1cnc([N+](=O)[O-])n1)N/N=C/c1cccc(Cl)c1`, the inhibition was -19.4% (inactive). Regarding `O=C(Cn1cnc([N+](=O)[O-])n1)N/N=C/c1cccc2ccccc12`, the inhibition is 5.61% (inactive). Next, `Cc1ccccc1/C=N/NC(=O)Cn1cnc([N+](=O)[O-])n1`: 0.54% (inactive); `O=C(Cn1cnc([N+](=O)[O-])n1)N/N=C/c1ccc2ccccc2c1`: -2.51% (inactive). Next, `O=C(CCCn1cnc([N+](=O)[O-])n1)Nc1cc(Cl)ccc1O`: -2.62% (inactive); `COc1ccccc1/C=N/NC(=O)Cn1cnc([N+](=O)[O-])n1`: 2.27% (inactive). As for `CCN(CC)S(=O)(=O)c1ccc(Cl)c(NC(=O)COc2ccc3c(C)cc(=O)oc3c2)c1`, the figure is 15.6% (inactive); as for `CC(=O)c1cccc(NC(=O)CSc2ccc(-c3sc(C)nc3C)nn2)c1`, -5.12% (inactive).

`Cc1ccccc1NC(=O)/C(C#N)=C/c1ccc[nH]1`: the inhibition was -10.5% (inactive). Next, `COC(=O)c1ccc(N2CCN(C)CC2)c(NC(=O)COc2ccccc2)c1`: 4.25% (inactive); `COc1ccc(-c2noc(Cn3cc(S(=O)(=O)N4CCCC4)ccc3=O)n2)cc1`: -10.2% (inactive); `Cc1ccc(/C=N/n2c(-c3ccc(Cl)cc3)n[nH]c2=S)o1`: 2.1% (inactive). In the case of `Cc1cc(OCC(=O)N2CCC(C(=O)O)CC2)c2c3c(c(=O)oc2c1)CCC3`, the inhibition is -2.02% (inactive). Next, `O=C(c1c(F)cccc1F)N1CCN(c2cccc(C(F)(F)F)c2)CC1`: -9.64% (inactive).

Consider `Nc1nc(-c2ccccc2)c(-c2ccccc2)s1`, for which the inhibition is 4.73% (inactive). As for `Nc1ccc(N=Nc2ccccc2Cl)c(N)n1`, the figure is 26.8% (inactive); as for `Nc1nc(-c2ccccc2)c(N=Nc2cccnc2)s1`, 18% (inactive); as for `Nc1nc(-c2ccccc2)c(N=Nc2ccc(Cl)cc2)s1`, 11.4% (inactive). As for `C=C(C)COc1ccc(-c2[nH]ncc2-c2ccc(OC)cc2)c(O)c1`, the inhibition is 9.07% (inactive).

As to `CC(=O)c1sc(NC(=O)C2CCCN2S(=O)(=O)c2ccccc2F)nc1C` (configuration not stated), the inhibition was -3.2% (inactive). Next, `COc1cc(C)ccc1OCCCOc1c(Cl)cccc1Cl`: -6.86% (inactive); `CC(C)c1ccc(/C=C2\CC/C(=C\C=N\N(C)C)C2=O)cc1`: 2.58% (inactive); `CN(C)/N=C/C=C1\CC/C(=C\c2ccc(Br)cc2)C1=O`: 5.12% (inactive). As for `O=C(Nc1sc2c(c1C(=O)N1CCOCC1)CCCCC2)c1cccnc1`, the inhibition is 1.63% (inactive). As to `Cc1nccn1CC(=O)N/N=C/c1cccc(O)c1`, the inhibition is -4.69% (inactive).

Consider `Cc1nccn1CC(=O)N/N=C/c1cccs1`, for which the inhibition is -26.6% (inactive). As for `Cc1nccn1CC(=O)N/N=C/c1c[nH]c2ccccc12`, the figure is -1.01% (inactive); as for `COc1cccc(/C=N/NC(=O)Cn2ccnc2C)c1`, -3.78% (inactive); as for `COc1ccc(/C=N/N=C2/NC(=O)C(c3ccccc3)(c3ccccc3)S2)cc1`, 9.74% (inactive). Next, `Cc1cccc(OCc2nnc(SCC(=O)Nc3cccc(C(=O)N4CCOCC4)c3)n2C)c1`: -2.72% (inactive); `CN(CC(=O)Nc1ccccc1Br)C(=O)COc1cccc2c1OC(C)(C)C2`: -2.61% (inactive); `Cc1cc(OCC(=O)N(C)C2CCCCC2)ccc1Cl`: 1.86% (inactive). With `COc1ccc(C2CC(c3cccs3)=NN2C(=O)CSc2nc(=O)n3ccccc3n2)cc1` (configuration not stated), the inhibition is -0.56% (inactive). As for `Cc1ccc(NC(=O)CN2C(=O)CN=C(c3ccccc3)c3cc(Cl)ccc32)cc1`, the inhibition is 24.3% (inactive). Next, `CN(C)c1ccc(NC(=O)CN2C(=O)CN=C(c3ccccc3)c3ccccc32)cc1`: -10.1% (inactive); `CN1CCN(c2nc(-c3ccccn3)nc3ccccc23)CC1`: 10.9% (inactive); `c1ccc(CNc2nc(-c3ccccn3)nc3ccccc23)cc1`: 24.8% (inactive).

For the molecule `c1ccc(CCNc2nc(-c3ccccn3)nc3ccccc23)cc1`, the inhibition was 21% (inactive).

Regarding `Oc1ccccc1-c1nc(NCc2ccco2)c2ccccc2n1`, the inhibition was -19.2% (inactive). For `c1ccc(N2CCN(c3nc(-c4ccccn4)nc4ccccc34)CC2)cc1`, the inhibition was 18.4% (inactive). Next, `CCCN(CCC)c1nc(-c2ccccn2)nc2ccccc12`: 10.6% (inactive); `CCC(C)Nc1nc(-c2cccc(OC)c2O)nc2ccccc12` (configuration not stated): 4.38% (inactive); `C/C(=N\Nc1nc(-c2ccccn2)nc2ccccc12)c1ccc(F)cc1`: 0.16% (inactive).

As for `Cc1noc(C)c1C(=O)OCC(=O)Nc1ccc(N2CCOCC2)cc1`, the inhibition is 5.46% (inactive). As for `O=C(Nc1ccc(OC(F)F)cc1)c1cc(S(=O)(=O)N2CCOCC2)ccc1N1CCCC1`, the inhibition was -1.31% (inactive). As for `Cc1[nH]c2ccccc2c1C(=O)CNc1nccs1`, the figure is -1.86% (inactive); as for `Cc1cccc(-c2nc(C#N)c(N3CCCCC3)o2)c1`, 3.65% (inactive). Next, `COc1ccc(C2(OC)Oc3cc(OC)ccc3C(=O)C2(O)OC)cc1` (configuration not stated): -14.3% (inactive); `COC(=O)c1ccccc1NC(=O)C1CCN(S(C)(=O)=O)CC1`: -15.6% (inactive). Next, `CCCCCN(C(=O)CCC(=O)OCC(=O)c1cccc(OC)c1)c1c(N)n(CCCC)c(=O)[nH]c1=O`: -2.41% (inactive); `O=C(O)c1ccccc1NCCO`: -4.36% (inactive). As to `O=C1c2cccc(NCCNCCO)c2C(=O)c2cccc(NCCNCCO)c21`, the inhibition was 28% (inactive). As for `OCCNCCO`, the figure is -1.33% (inactive).

As to `O=C(O)CCNc1ccc(NCCC(=O)O)c2c1C(=O)c1ccccc1C2=O`, the inhibition was 22.7% (inactive).
